Screens from PubChem.
Beta cell apopt: inhibitors of cytokine-induced beta cell apoptosis, primary screen, luminescence. INS-1E cytokine-induced death, ATP luminescence, 48 h; percent of positive-control rescue, neutral wells zero. protection from apoptosis, % (concentration not given with the values). 0.8% of 300,000 active;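 active = Every replicate reaches about 75%, or at least half do and their mean reaches it too, limit read from the data; inconclusive = At least half of replicates reach the limit but their mean does not; inactive = Under half of replicates reach the limit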;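 note: 0% = cytokine-treated negative control wells and 100% = positive control rescue; higher means more ATP so stronger rescue from cytokine killing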
NR3A LBD binder: binders of NR3A ligand-binding domain, primary screen, biophysical, differential scanning fluorimetry, uHTS. Tm shift relative to glycine control, % at 25 µM. NR3A LBD differential scanning fluorimetry, Tm shift; 0% = protein alone, 100% = glycine-bound protein. 2.5% of 340,000 active;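 active = melting temperature shift of at least 10% of the positive control shift, at one fixed dose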
Mdm2-MdmX inh: inhibitors of human Mdm2-MdmX association, primary screen, cell-based, luminescence, split luciferase, SaOS-2, uHTS. Protein Mdm4 (Homo sapiens) + E3 ubiquitin-protein ligase Mdm2 (Homo sapiens), …. SaOS-2 split-luciferase Mdm2/MdmX complementation. inhibition, % at 8 µM. 3% of 330,000 active. AID 485346, 2010;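 active = inhibition of at least 50% at 8 µM in the primary screen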
CSC inhib: cancer stem cell viability inhibitors, primary screen, luminescence; cancer stem cell-like cells viability; inhibition, % at 7.5 µM; 1.1% of 300,000 active; AID 2717, 2010; in the data active = inhibition above about 75%; inconclusive = no clear call, values can overlap the other calls; tested in HMLE shEcad cells
MPTP block: mitochondrial permeability transition pore inhibitors, primary screen, biochemical, isolated mouse mitochondria, absorbance. 1.4% of 360,000 active. inhibition, % at 10 µM. AID 602449, 2012. Ca2+ swelling absorbance, 30 min;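 active = inhibition of 50% or more, scaled per plate between neutral and stimulator controls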;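 note: 0% = DMSO wells given calcium and 100% = 1 mM EGTA wells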
SKKanGAS inh: S. pyogenes SKKanGAS growth inhibitors in kanamycin, primary screen, streptokinase expression inhibitor project, SKKanGAS strain, BacTiter-Glo luminescence | 6 h | inhibition, % at 7.5 µM | 1.3% of 300,000 active;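 active = mean replicate score, as percent of positive control median, at least 50; inconclusive = mean below 50 but one replicate at or above 50; inactive = mean and every replicate below 50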;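 note: strain carries kanamycin resistance gene driven by streptokinase promoter and grows in 40 µg/ml kanamycin; loss of luminescence reflects streptokinase promoter inhibition or plain growth inhibition; 0% = median of DMSO wells and 100% = positive control at its reference dose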
Mdm2 MdmX conf: Mdm2-MdmX complex disruptors, retested hits, confirmation, luminescence, single concentration; 55% of 10,000 active; shares compounds with Mdm2-MdmX inh; AID 489028, 2010; Mdm2-MdmX binding, luminescent assay; inhibition, % at 8 µM; in the data active = inhibition above about 40%
Full FLuc ctr: full-length luciferase signal inhibition, confirmation, counter-screen for Mdm2/MdmX interaction inhibitor project, cell-based, single concentration, SaOS-2. 77% of 6,200 active. inhibition, % at 8 µM. SaOS-2 full-length luciferase counterscreen, luminescence. shares compounds with Mdm2-MdmX inh;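 active = mean inhibition at 8 µM reaching about 37%, which flags the compound as non-specific, limit read from the data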;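 note: p53-null SaOS-2 cells with luciferase driven by a doxycycline-inducible promoter; compound on cells about two nights before reading with doxycycline added after day one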
Starred values were filed as active, the others as inactive; ? = inconclusive; nt = no result given. The list is not random: actives were taken first. Their share in the collection is about 6.9%.

SMILES	Beta cell apopt	NR3A LBD binder	Mdm2-MdmX inh	CSC inhib	MPTP block	SKKanGAS inh	Mdm2 MdmX conf	others
COc1ccc(Nc2nc(N)c(C(=O)c3ccc(OC)cc3)s2)cc1	-16.2	-19.9	50.3*	45.9	0.6	12.2	59.1*	Full FLuc ctr=59.5*
C/C(Cn1ncc(N2CCOCC2)c(Cl)c1=O)=N\O	-2.6	-1.0	11.1	-9.5	-0.8	-1.0	nt
CN1Cc2cc(C(=O)c3cc(Cl)cc(CSc4ncccn4)c3O)cnc2NC1=O	22.6	nt	58.7*	67.7	nt	50.4*	73.0*	Full FLuc ctr=88.5*
Cc1cc(O)ccc1-c1cc(C(=O)NCc2ccc(F)cc2)[nH]n1	nt	nt	nt	nt	-2.3	nt	nt
Cc1ccc(C(=O)n2c(N)nc3ccccc32)cc1	20.2	0.0	51.7*	12.2	0.2	?	44.0*	Full FLuc ctr=97.6*
Cc1ccccc1NC(=O)COC(=O)c1ccc(S(C)(=O)=O)c([N+](=O)[O-])c1	-19.2	5.2	55.5*	-8.0	0.8	3.4	32.6
CNC(=S)N(Cc1ccc(OC)cc1)C1CC(=O)N(c2ccc(C(=O)OC)cc2)C1=O (centres undefined)	1.2	nt	6.4	18.5	nt	-7.2	nt
COc1cc(OC)c(OC)cc1/C=N/NC(=O)CSc1ccccc1F	-5.5	-1.3	28.6	-13.7	-0.8	-3.4	nt
O=C(C[n+]1ccc(/C=N/O)cc1)N1CCCCC1	-4.0	1.5	26.0	-0.3	0.9	-5.2	nt
Cn1c(=O)[nH]c(=O)c2c1nc([N+](=O)[O-])n2Cc1ccccc1	97.6*	0.9	95.6*	48.5	1.8	0.8	78.9*	Full FLuc ctr=56.2*
Cc1ccc(-n2c(C)cc(/C=c3/sc4nc5ccccc5n4c3=O)c2C)cc1	1.1	-1.0	81.6*	-8.4	nt	10.3	60.9*	Full FLuc ctr=27.7
COc1ccc(-c2csc3nc(C)nc(N4CCCCC4)c23)cc1OC	-0.5	-0.6	65.4*	31.8	3.6	1.8	31.9
O=C(O)c1ccc(/C=C/c2ccc3cccc(O)c3n2)cc1	nt	-0.4	5.3	nt	-0.9	2.8	nt
O=c1c2cc(F)ccc2sn1-c1ccccc1	28.7	1.8	39.6	31.6	2.0	nt	nt
Nc1nnc(SCC(=O)OCC(=O)Nc2ccccc2F)s1	1.4	0.5	0.3	-9.0	-1.0	-1.3	nt
COc1cc2c(cc1NC(=O)c1cc(-c3ccncc3)nc3ccc(C)cc13)oc1ccccc12	49.6	-2.3	50.9*	37.5	0.9	-2.7	9.4
COc1ccc(OC)c(NC(=O)COC(=O)c2c3c(nc4ccccc24)CCCC3)c1	17.5	-3.6	84.6*	54.3	-1.3	12.4	63.3*	Full FLuc ctr=56.7*
CC(=O)Nc1ccc(NC(=O)c2cc([N+](=O)[O-])cc([N+](=O)[O-])c2)cc1	0.3	-1.5	-11.0	-11.0	0.2	9.2	nt
CNc1cnc(-c2ccccc2OC)cn1	nt	nt	nt	nt	-0.8	nt	nt
CCCCCCOc1ccc(/C(C)=N/NC2=NCCN2)cc1[N+](=O)[O-]	56.5	-2.0	52.1*	?	-0.8	7.5	70.8*	Full FLuc ctr=106.2*
CCc1ccc(NC(=O)c2cc(S(=O)(=O)N3CCCC3)ccc2F)cc1	nt	nt	nt	nt	-0.6	nt	nt
Cc1ccc(S(=O)(=O)Nc2cccc3cccnc23)cc1	35.3	0.0	99.1*	78.1*	-0.7	?	98.7*	Full FLuc ctr=51.9*
COC(=O)C1=C(C)N(Cc2ccccc2)C(=NCc2cc(OC)c(OC)c(OC)c2)N[C@H]1c1cccc(F)c1	-3.7	-0.5	62.4*	-2.2	3.5	7.5	21.7
C=CCOc1ccc(C2/C(=C(/O)c3ccc4c(c3)CC(C)O4)C(=O)C(=O)N2CCCN2CCOCC2)cc1 (centres undefined)	-4.2	6.0	-4.1	7.3	-0.5	-4.0	nt
COc1ccc(-c2c(-c3ccc(OCC(=O)NN)cc3O)n[nH]c2C(F)(F)F)cc1	3.9	-4.8	-10.0	50.1	-0.4	-4.4	nt
SMILES	Beta cell apopt	NR3A LBD binder	Mdm2-MdmX inh	CSC inhib	MPTP block	SKKanGAS inh	Mdm2 MdmX conf	others
Cc1cc2c3c([nH]c2cc1S(=O)(=O)N1CCC2(CC1)OCCO2)CCCC3=O	27.2	-2.2	18.9	-6.1	0.4	-0.5	nt
Oc1ccc(C[C@H]2CNCCN2CCc2cc(C(F)(F)F)cc(C(F)(F)F)c2)cc1	-18.9	1.0	57.7*	52.6	-0.5	13.4	12.2
O=C(COc1ccc(Br)cc1)NCCNC(=O)c1ccncc1	3.3	-1.6	-15.5	-1.6	0.2	-15.6	nt
Cn1c(-c2ccc(C#N)cc2)c(C#Cc2ccccc2)c2ccccc21	nt	-4.4	nt	nt	0.0	nt	nt
CCCn1cnnc1CNC(=O)C1CCC(=O)N(CCc2ccc(OC)cc2)C1 (centres undefined)	-5.3	0.3	-23.9	-4.7	0.4	0.1	nt
O=[N+]([O-])c1cccc(C2CC(c3ccccc3)=NN2c2ccccc2)c1 (centres undefined)	3.7	0.4	13.4	16.6	0.7	22.2	nt
COc1ccc(-n2nc(C(=O)NCc3ccco3)c3c4ccccc4n(C)c3c2=O)cc1Cl	5.2	0.1	57.3*	-1.2	-1.7	-1.0	0.6
CCOC(=O)CSc1ncc(-c2ccc([N+](=O)[O-])cc2)[nH]1	2.0	0.2	11.0	-9.2	1.2	-0.3	nt
CC(=O)NC(Cc1ccccc1C)C(=O)NC1CCN(C(=O)c2ccc(C)cc2)CC1 (centres undefined)	2.3	0.2	6.2	-0.7	0.4	15.1	nt
C=C(C)CN(CC)c1nc(N)c2c(N)nc3c(c2c1C#N)CC(=O)N3C12CC3CC(CC(C3)C1)C2	55.9	2.5	84.0*	19.4	1.7	27.9	54.4*	Full FLuc ctr=40.5*
O=C(C1=C[C@H](C2CC2)C[C@H](OCCCCO)O1)N1CCOCC1	-2.4	0.1	3.3	16.2	1.0	-4.7	nt
Cc1ccc(N/C(N)=N/c2nc(C)cc(N3CCCCC3)n2)c(C)c1	110.7*	-2.0	78.1*	6.7	33.2	-7.6	40.0*	Full FLuc ctr=66.8*
Cc1cc(C[n+]2ncsc2N)c2ncccc2c1	-3.8	0.6	98.7*	-7.0	2.1	-16.3	17.4
